Laboratory results published in PubChem BioAssay (EPA / NIEHS).
Where “and” joins values, the source holds several entries; their conditions need not be identical. Equal entries are not always repeated. The source holds several records for some structures; these can differ, active in one and inactive in another. Calls of active or inactive are those of the source. Rule for the calls: active = hit-call score of the fitted dose curve at least 0.9, where 1 is the maximum; inactive = score below 0.9.

Assays:
Details in all cases: mRNA level, 48 h; actives raise or lower the signal
[1] = read-out: Lipoprotein lipase (LPL), LPL (gene 4023); test: LTEA_HepaRG_LPL: Life Technologies and Expression Analysis (LTEA) Assay for Lipoprotein lipase (LPL) using HepaRG (AID 2283515)
Method in brief: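 Read-out is LPL transcript level by qRT-PCR, normalized to three housekeeping genes and fitted bidirectionally against the DMSO control. Human HepaRG cells received chemicals for 48 h at up to 100 uM.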

[2] = read-out: MicroRNA 122 (MIR122), gene 406906; test: LTEA_HepaRG_MIR122: Life Technologies and Expression Analysis (LTEA) Assay for MicroRNA 122 (MIR122) using HepaRG (AID 2283516); note: the transcript read is the microRNA miR-122
Method in brief: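 HepaRG plated 48 h, switched to serum-free induction medium, then treated in duplicate for 48 h (100 uM top, half-log steps, 0.5% DMSO vehicle). RNA isolated, qRT-PCR performed, concentration-response fitted both directions relative to DMSO.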

[3] = read-out: matrix metalloproteinase-10 (MMP10), MMP10 (gene 4319); test: LTEA_HepaRG_MMP10: Life Technologies and Expression Analysis (LTEA) Assay for matrix metalloproteinase-10 (MMP10) using HepaRG (AID 2283517)
Method in brief: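 Gain or loss of MMP10 mRNA is fitted relative to the 0.5% DMSO vehicle. The human hepatic line HepaRG receives a 48-hour serum-free exposure, in duplicate, with a maximum concentration of 100 uM.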

[4] = read-out: MYC, MYC (gene 4609); test: LTEA_HepaRG_MYC: Life Technologies and Expression Analysis (LTEA) Assay for MYC using HepaRG (AID 2283518)
Method in brief: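 Expression changes were scored by TaqMan qRT-PCR with ACTB, GAPDH and POLR2A normalization. Cultures in serum-free induction medium received duplicate 8-point concentration series, highest 100 uM, for 48 h; DMSO (0.5%) served as baseline.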

[5] = read-out: matrix metalloproteinase-3 (MMP3), MMP3 (gene 4314); test: LTEA_HepaRG_MMP3: Life Technologies and Expression Analysis (LTEA) Assay for matrix metalloproteinase-3 (MMP3) using HepaRG (AID 2283519)
Method in brief: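 HepaRG, human; 48 h dosing, 8 conc. (max 100 uM, half-log), duplicate, 0.5% DMSO. Readout: MMP3 transcript by Fluidigm TaqMan qRT-PCR, ACTB/GAPDH/POLR2A-normalised. Gain or loss fitted vs DMSO.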

[6] = read-out: Paternally Expressed 10 (PEG10), PEG10 (gene 23089); test: LTEA_HepaRG_PEG10: Life Technologies and Expression Analysis (LTEA) Assay for Paternally Expressed 10 (PEG10) using HepaRG (AID 2283520)
Method in brief: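 HepaRG, 48 h post-plating → serum-free induction medium → 48 h chemical exposure (duplicate, 8-pt, max 100 uM, half-log, 0.5% DMSO) → lysis in RLT → TaqMan qRT-PCR for PEG10, ACTB/GAPDH/POLR2A normalisation.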

[7] = read-out: Phosphatase and tensin (PTEN), PTEN (gene 5728); test: LTEA_HepaRG_PTEN: Life Technologies and Expression Analysis (LTEA) Assay for Phosphatase and tensin (PTEN) using HepaRG (AID 2283523)
Method in brief: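 Read-out is PTEN transcript level by multiplexed TaqMan qRT-PCR after 48 h chemical treatment of human HepaRG cultures in serum-free induction medium. Concentrations spanned 100 uM downward in half-log steps, 0.5% DMSO throughout; activity fitted in both directions against vehicle.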

[8] = read-out: solute carrier (SLC22A1), SLC22A1 (gene 6580); test: LTEA_HepaRG_SLC22A1: Life Technologies and Expression Analysis (LTEA) Assay for solute carrier (SLC22A1) using HepaRG (AID 2283524);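 for AC50: differentiated human HepaRG liver cells in serum-free induction medium; TaqMan qRT-PCR normalized to ACTB GAPDH and POLR2A housekeeping genes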
Method in brief: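 HepaRG (human liver line), 48 h dosing in serum-free induction medium; 8 conc., half-log down from 100 uM, 0.5% DMSO vehicle, duplicates. Endpoint: SLC22A1 mRNA, qRT-PCR, housekeeping-normalized; gain/loss fit vs DMSO.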

[9] = read-out: Pyruvate Dehydrogenase Kinase 4 (PDK4), PDK4 (gene 5166); test: LTEA_HepaRG_PDK4: Life Technologies and Expression Analysis (LTEA) Assay for Pyruvate Dehydrogenase Kinase 4 (PDK4) using HepaRG (AID 2283525)
Method in brief: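 In this multiplexed human HepaRG expression assay, cells are treated 48 h with test chemicals across an eight-point range starting at 100 uM. PDK4 mRNA changes, normalized to ACTB/GAPDH/POLR2A, are fitted in both directions relative to vehicle.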

[10] = read-out: NAD(P)H dehydrogenase [quinone] 1 (NQO1), NQO1 (gene 1728); test: LTEA_HepaRG_NQO1: Life Technologies and Expression Analysis (LTEA) Assay for NAD(P)H dehydrogenase [quinone] 1 (NQO1) using HepaRG (AID 2283526)
Method in brief: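 HepaRG, 48 h post-plating → serum-free induction medium → test chemical 48 h (duplicate, 100 uM top, half-log x8, 0.5% DMSO) → RNA isolation → qRT-PCR, ACTB/GAPDH/POLR2A normalization; bidirectional curve fit vs DMSO baseline.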

[11] = read-out: Nuclear factor erythroid 2-related factor 2 (Homo sapiens) (UniProt Q16236); test: LTEA_HepaRG_NFE2L2: Life Technologies and Expression Analysis (LTEA) Assay for Nuclear factor erythroid 2-related factor 2 (NFE2L2) Transcription Factor using HepaRG (AID 2283527)
Method in brief: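 Transcript level of NFE2L2 is the read-out, measured by microfluidic TaqMan qRT-PCR and normalized to three housekeeping genes. Human HepaRG cultures received test chemical for 48 h at up to 100 uM in half-log steps. Gain or loss of signal is fitted relative to 0.5% DMSO.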

[12] = read-out: succinate dehydrogenase complex iron sulfur subunit B (SDHB), SDHB (gene 6390); test: LTEA_HepaRG_SDHB: Life Technologies and Expression Analysis (LTEA) Assay for succinate dehydrogenase complex iron sulfur subunit B (SDHB) using HepaRG (AID 2283528)
Method in brief: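 HepaRG cells (~100,000/well, plated 48 h) exposed in duplicate for 48 h in serum-free induction medium to 8-point half-log series from 100 uM in 0.5% DMSO; mRNA by qRT-PCR normalised to ACTB, GAPDH, POLR2A; bidirectional fit versus DMSO.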

[13] = read-out: Signal transducer and activator of transcription 3 (Homo sapiens) (UniProt P40763); test: LTEA_HepaRG_STAT3: Life Technologies and Expression Analysis (LTEA) Assay for Signal transducer and activator of transcription (STAT3) using HepaRG (AID 2283529)
Method in brief: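 Read-out is STAT3 mRNA level by qRT-PCR, normalized to three housekeeping genes, in human HepaRG liver cells treated for 48 h. Concentrations ran from 100 uM downward in half-log steps; curves were fitted for gain or loss relative to 0.5% DMSO.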

[14] = read-out: solute carrier (SLCO1B1), SLCO1B1 (gene 10599); test: LTEA_HepaRG_SLCO1B1: Life Technologies and Expression Analysis (LTEA) Assay for solute carrier (SLCO1B1) using HepaRG (AID 2283530)
Method in brief: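 Human HepaRG cultures treated for 48 h with an eight-concentration half-log series topping at 100 uM; SLCO1B1 measured by qRT-PCR and fitted bidirectionally relative to DMSO.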

[15] = read-out: sulfotransferase 2A1 (SULT2A1), SULT2A1 (gene 6822); test: LTEA_HepaRG_SULT2A1: Life Technologies and Expression Analysis (LTEA) Assay for sulfotransferase 2A1 (SULT2A1) using HepaRG (AID 2283531)
Method in brief: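 Gene-expression endpoint in a human liver cell line: SULT2A1 mRNA change after 48 h chemical treatment, curves fitted in both directions relative to 0.5% DMSO vehicle. Concentrations spanned eight half-log steps from 100 uM.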

[16] = read-out: Transforming Growth Factor (TGFA), TGFA (gene 7039); test: LTEA_HepaRG_TGFA: Life Technologies and Expression Analysis (LTEA) Assay for Transforming Growth Factor (TGFA) using HepaRG (AID 2283532)
Method in brief: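 HepaRG (human liver line), 48 h exposure, 8 conc. half-log down from 100 uM, 0.5% DMSO vehicle, duplicates; serum-free induction medium. TGFA mRNA by TaqMan qRT-PCR, ACTB/GAPDH/POLR2A normalization; gain/loss fit vs DMSO.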

[17] = read-out: Transforming Growth Factor (TGFB1), TGFB1 (gene 7040); test: LTEA_HepaRG_TGFB1: Life Technologies and Expression Analysis (LTEA) Assay for Transforming Growth Factor (TGFB1) Transporter using HepaRG (AID 2283533)
Method in brief: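 Eight-point concentration-response (max 100 uM, half-log) in HepaRG under serum-free induction conditions, 48 h. TGFB1 mRNA by qRT-PCR, housekeeping-normalized.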

[18] = read-out: Tumor necrosis factor receptor 1 (TNFRSF1A), TNFRSF1A (gene 7132); test: LTEA_HepaRG_TNFRSF1A: Life Technologies and Expression Analysis (LTEA) Assay for Tumor necrosis factor receptor 1 (TNFRSF1A) using HepaRG (AID 2283535)
Method in brief: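 Assay uses 48 h chemical treatment of differentiated HepaRG monolayers, tested in duplicate at eight concentrations from 100 uM downward in 0.5% DMSO. mRNA is normalized to ACTB, GAPDH and POLR2A, with induction or suppression fitted relative to vehicle.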

[19] = read-out: Protein phosphatase 2A (PPP2R4), PTPA (gene 5524); test: LTEA_HepaRG_PPP2R4: Life Technologies and Expression Analysis (LTEA) Assay for Protein phosphatase 2A (PPP2R4) using HepaRG (AID 2283522)
Method in brief: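 Readout is PPP2R4 transcript level by microfluidic qRT-PCR after 48 h chemical treatment of human HepaRG liver cells. Concentrations spanned 100 uM downward in half-log steps; gain or loss of signal was fitted relative to DMSO.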

[20] = read-out: TIMP1, TIMP1 (gene 7076); test: LTEA_HepaRG_TIMP1: Life Technologies and Expression Analysis (LTEA) Assay for TIMP1 using HepaRG (AID 2283534);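 note: TaqMan qRT-PCR signal normalized to ACTB GAPDH and POLR2A housekeeping genes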
Method in brief: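 TIMP1 induction or repression in HepaRG cells after 48 h chemical exposure (eight concentrations, highest 100 uM), assessed by normalized qRT-PCR with bidirectional fitting to DMSO controls.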

Measured: AC50

Sequence of Nuclear factor erythroid 2-related factor 2 (Homo sapiens) (Q16236 whole entry, looked up): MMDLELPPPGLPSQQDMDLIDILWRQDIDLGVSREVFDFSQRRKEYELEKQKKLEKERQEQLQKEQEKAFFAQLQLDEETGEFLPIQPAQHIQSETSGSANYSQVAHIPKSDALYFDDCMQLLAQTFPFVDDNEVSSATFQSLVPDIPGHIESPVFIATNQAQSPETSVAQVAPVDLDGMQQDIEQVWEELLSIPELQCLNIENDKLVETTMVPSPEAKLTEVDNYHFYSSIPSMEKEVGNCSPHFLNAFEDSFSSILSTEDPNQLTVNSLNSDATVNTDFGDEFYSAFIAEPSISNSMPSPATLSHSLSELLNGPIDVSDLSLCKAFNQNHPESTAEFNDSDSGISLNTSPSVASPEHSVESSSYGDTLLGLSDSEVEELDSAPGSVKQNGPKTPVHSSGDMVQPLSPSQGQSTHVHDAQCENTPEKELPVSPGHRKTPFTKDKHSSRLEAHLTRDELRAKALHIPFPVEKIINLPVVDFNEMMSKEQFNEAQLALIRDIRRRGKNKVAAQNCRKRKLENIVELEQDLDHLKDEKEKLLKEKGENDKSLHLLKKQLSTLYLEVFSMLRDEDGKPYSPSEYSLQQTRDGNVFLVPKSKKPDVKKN
Sequence of Signal transducer and activator of transcription 3 (Homo sapiens) (P40763 whole entry, looked up): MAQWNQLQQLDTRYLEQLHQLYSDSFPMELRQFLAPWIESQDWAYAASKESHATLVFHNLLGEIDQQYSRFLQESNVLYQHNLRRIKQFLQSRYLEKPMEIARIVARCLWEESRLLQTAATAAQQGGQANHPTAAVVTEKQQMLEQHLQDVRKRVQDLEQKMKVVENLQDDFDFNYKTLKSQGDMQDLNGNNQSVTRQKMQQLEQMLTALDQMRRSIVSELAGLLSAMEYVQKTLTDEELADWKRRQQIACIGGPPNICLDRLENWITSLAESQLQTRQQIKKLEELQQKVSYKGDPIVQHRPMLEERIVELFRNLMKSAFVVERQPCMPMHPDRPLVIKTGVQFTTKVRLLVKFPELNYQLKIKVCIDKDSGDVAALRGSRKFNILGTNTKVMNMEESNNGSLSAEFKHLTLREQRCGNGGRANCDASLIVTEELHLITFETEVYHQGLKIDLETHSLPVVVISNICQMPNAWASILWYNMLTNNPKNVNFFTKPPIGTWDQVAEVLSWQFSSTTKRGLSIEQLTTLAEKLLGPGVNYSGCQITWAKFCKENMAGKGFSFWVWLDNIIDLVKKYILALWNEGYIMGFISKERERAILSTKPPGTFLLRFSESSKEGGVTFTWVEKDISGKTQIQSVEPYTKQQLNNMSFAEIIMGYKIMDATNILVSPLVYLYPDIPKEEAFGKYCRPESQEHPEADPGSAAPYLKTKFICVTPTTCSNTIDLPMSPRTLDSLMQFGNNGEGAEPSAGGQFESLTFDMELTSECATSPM

CCCCOC(=O)C(C)Oc1ccc(Oc2ccc(C(F)(F)F)cn2)cc1 (stereo unspecified)
not listed: [19] | [20]
inactive: all other assays above

S=C(S)NCCNC(=S)S.[Mn+2].[S-]C([S-])=NCCN=C([S-])[S-].[Zn+2]
active: [1] 1.11 µM and 1.17 µM and 2.99 µM | [2] 780 nM and 954 nM and 816 nM | [3] 846 nM and 655 nM | [4] 4.59 µM and 3.61 µM | [6] 110 nM and 262 nM and 190 nM | [19] 960 nM and 2.26 µM | [7] 1.75 µM and 2.98 µM and 2.22 µM | [8] 985 nM and 1.14 µM and 908 nM | [9] 3.66 µM and 3.63 µM | [10] 0.903 µM | [11] 255 nM and 539 nM | [12] 601 nM and 552 nM and 792 nM | [13] 809 nM and 549 nM and 297 nM | [14] 1.25 µM and 1.22 µM and 1.54 µM | [15] 1.2 µM and 1.29 µM and 1.56 µM | [16] 4.16 µM and 3.27 µM and 4.59 µM | [18] 1.21 µM and 2.33 µM
inactive: [4] | [5] | [9] | [10] | [11] | [17] | [18]

N#CSCSc1nc2ccccc2s1
active: [2] 69.3 µM | [6] 50 µM | [8] 76.7 µM | [9] 32.9 µM | [14] 95.8 µM
not listed: [20]
inactive: all other assays above

c1ccc(Nc2ccccc2)cc1
inactive: all assays above

CCCOC(=O)c1ccc(C(=O)OCCC)nc1
not listed: [20]
inactive: all other assays above

COc1c(Cl)ccc(Cl)c1C(=O)O
not listed: [19] | [20]
inactive: all other assays above

CCCCCOC(=O)COc1cc(N2C(=O)C3=C(CCCC3)C2=O)c(F)cc1Cl
not listed: [19] | [20]
inactive: all other assays above

C=CCOC(Cn1ccnc1)c1ccc(Cl)cc1Cl (stereo unspecified)
inactive: [7] | [12] | [13] | [17] | [20]
active: [1] 13.7 µM | [2] 20.5 µM | [3] 34.4 µM | [4] 36 µM | [5] 75.2 µM | [6] 28.4 µM | [19] 87.5 µM | [8] 31.3 µM | [9] 29 µM | [10] 50 µM | [11] 21.8 µM | [14] 35 µM | [15] 36.4 µM | [16] 50 µM | [18] 77.8 µM

C[C@]12C[C@H](O)[C@H]3[C@@H](CCC4=CC(=O)CC[C@@]43C)[C@@H]1CC[C@@H]2C(=O)CO
active: [14] 50 µM | [15] 66.4 µM
not listed: [19] | [20]
inactive: all other assays above

O=C(c1ccccc1)C1CCCCC1
not listed: [19]
inactive: all other assays above

OB(O)O
not listed: [19]
inactive: all other assays above

CCOC(=O)C(C)Oc1ccc(Oc2cnc3cc(Cl)ccc3n2)cc1 (stereo unspecified)
active: [5] 8.53 µM | [8] 17.2 µM | [9] 70 µM | [15] 2.34 µM
not listed: [19]
inactive: all other assays above
